Consider five compounds from publication PMC5540273 (PLoS ONE, 2017).

Details in all cases: concentration: 1 μM, replicates: in singlicate; n = 1
Test [1] concerns AKT3.
The subject of test [2] is ALK.
In test [3] the test system is T1, AMPK-alpha1.
T1 construct: gene PRKAA1

Test [4] relates to T2, AMPK-alpha2.
T2 construct: gene PRKAA2

The test system of test [5] is ANKK1.
In test [6] the test system is T3, ARK5.
T3 construct: gene NUAK1

Test [7] deals with T4, ASK1.
T4 construct: gene MAP3K5

Test [8] relates to T5, ASK2.
T5 construct: gene MAP3K6

The test system of test [9] is AURKA.
The subject of test [10] is AURKB.
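Further: KINOMEscan kinase panel screen.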

On to `Fc1ccc(-c2ncn(CCCNCc3ccccc3)c2-c2ccncc2)cc1`, for which the “%Inh” value in test [1] turned out to be 0%; in [2], 0%; in test [3], 22%; in [4], 0%; in test [5], 0%; in [6], 0%. Moreover, the “%Inh” value in test [7] is 11%; in test [8] it was 1%; in test [9] it was 19%; in test [10] it was 8%.

Turning to `O=c1cc(N2CCOCC2)nc2n(Cc3cccc(Cl)c3)ccn12` [GSK2296823], the “%Inh” value was found to be 0% in test [1]; 32% in [2]; 0% in [3]; 0% in [4]; 22% in test [5]; 14% in [6]. The “%Inh” value is on record as 0% in test [7], 0% in [8], 0% in test [9] and 3% in [10].

Take `Cc1cccc(-c2nc(Nc3ccc4[nH]nnc4c3)c3ccccc3n2)n1` [GW867587]: the “%Inh” value in test [1] came out at 0%; in test [2] it was 2%; in [3], 0%; in test [4] it was 0%; in [5], 0%; in test [6], 0%. Moreover, the “%Inh” value in test [7], in [8], in test [9] and in test [10] was 0% throughout.

As for `COC(=O)c1c(-c2ccccc2)c2cc(Cl)ccc2c(=O)n1Cc1ccc(S(C)(=O)=O)cc1`, the “%Inh” value is given as 0% in test [1]; 8% in [2]; 7% in test [3]; 0% in [4]; 0% in test [5]; 19% in [6]. Besides, the “%Inh” value turned out to be 6% in [7], 6% in test [8], 4% in test [9] and 12% in test [10].

As for `COc1cc2ncnc(Nc3ccc(OCc4ccccc4Br)c(Cl)c3)c2cc1OC.Cl` [GI261590], the “%Inh” value in [1] stood at 0%; in test [2], 39%; in test [3], 11%; in test [4] it was 0%; in [5], 0%; in test [6], 3%. Also, the “%Inh” value in [7] is reported as 10%; in [8] it was 0%; in [9], 1%; in [10] it was 35%.
